target: E3 ubiquitin-protein ligase XIAP (Homo sapiens) (UniProt P98170); assay: small molecules binding XIAP protein – biophysical, small-molecule microarray, fluorescence 635 nm, primary screen (AID 1181); details: higher = more signal;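 further: score merges 667 nm emission and signal to noise over triplicate slides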
Sequence (P98170 whole entry, looked up): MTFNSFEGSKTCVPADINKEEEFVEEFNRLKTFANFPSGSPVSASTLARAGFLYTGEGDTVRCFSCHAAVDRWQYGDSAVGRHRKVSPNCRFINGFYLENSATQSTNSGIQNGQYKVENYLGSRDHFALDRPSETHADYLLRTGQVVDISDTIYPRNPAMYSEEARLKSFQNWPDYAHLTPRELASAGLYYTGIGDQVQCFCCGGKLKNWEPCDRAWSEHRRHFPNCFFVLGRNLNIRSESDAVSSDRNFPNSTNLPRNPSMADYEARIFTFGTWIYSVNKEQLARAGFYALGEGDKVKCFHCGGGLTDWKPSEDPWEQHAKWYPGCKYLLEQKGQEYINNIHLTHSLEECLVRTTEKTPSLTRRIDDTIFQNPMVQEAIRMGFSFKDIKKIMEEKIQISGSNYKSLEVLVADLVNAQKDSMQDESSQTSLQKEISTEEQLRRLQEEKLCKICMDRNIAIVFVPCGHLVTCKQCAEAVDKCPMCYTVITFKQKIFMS

| Compound | composite z-score |
| --- | --- |
| COc1cc2c(cc1OC)CN(C(=O)[C@H]1[C@@H]3C(=O)O[C@@H](c4ccccc4)[C@@H](c4ccccc4)N3[C@@H](c3ccc(O)cc3)[C@]13C(=O)Nc1ccccc13)CC2 | 0.188 |
| C=CCNC(=O)[C@@H]1[C@H]2C(=O)O[C@H](c3ccccc3)[C@H](c3ccccc3)N2[C@H](c2ccc(OCCO)cc2)[C@@]12C(=O)Nc1ccc(C#CCC(C(=O)OC)C(=O)OC)cc12 | 0.132 |
| COCCOC(=O)N1C(=O)[C@@]2(c3cc(C#CC4(O)CCCCCC4)ccc31)[C@H](c1ccc(OCCO)cc1)N1[C@H](c3ccccc3)[C@H](c3ccccc3)OC(=O)[C@H]1[C@@H]2C(=O)N1CCN(c2ncccn2)CC1 | -0.0582 |
| CC1(C)[C@@H]2CC(C(O)C3C=CC4C(=O)N(c5ccccc5)C(=O)C4N3Nc3ccc([N+](=O)[O-])cc3)=C[C@H]1C2 (some centres undefined) | -0.141 |
| NC(=O)NCC#Cc1ccc2c(c1)[C@]1(C(=O)N2)[C@H](C(N)=O)[C@H]2C(=O)O[C@H](c3ccccc3)[C@H](c3ccccc3)N2[C@@H]1c1ccc(O)cc1 | 0.156 |
| O=C(c1ccccc1)N1Cc2ccccc2C[C@@]2(COC(c3ccc(OCCCO)cc3)=N2)C1=O | -0.231 |
| C=CC[C@]1(C(=O)NCc2ccccc2)N=C(c2ccc(OCCCO)cc2)O[C@H]1c1ccccc1N=[N+]=[N-] | 0.0623 |
| CC1CC/C=C\[C@H]2OC34C=CCN(C(C)(C)C)C(=O)[C@H]3N(C(C)CO)C(=O)[C@@H]4C2C(=O)O1 (some centres undefined) | 0.501 |
| CCOC(=O)C[C@H]1[C@H](OC(=O)c2ccc(C(=O)c3ccccc3)cc2)[C@@H](NC(=O)c2ccccc2)c2cc(OCCCO)ccc2N1C(=O)Cc1ccc(OC)cc1 | -0.102 |

Reference: PubChem BioAssay
